# COUP-TFII inh: NR2F2 (human) inhibition, primary screen. 370,000 compounds, 0.7% hits. inhibition, % at 8.6 µM. P24468. HEK293T NGFI-A luciferase reporter, luminescence. AID 686940;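 active means inhibition above a per-plate cutoff, mean inhibition of test wells between control levels plus 3 SD, cut at about 38% in these data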;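 further: cells cotransfected with COUP-TFII expression vector driving the NGFI-A reporter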
# NCOA1 inh: human NCOA1 inhibition; inhibition, % at 3.6 µM; 360,000 compounds, 0.12% hits; HEK293 GAL4-SRC1 luciferase reporter, luminescence;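 active means inhibition above the campaign mean plus 3 SD, with each screening campaign given its own cutoff, cut at about 60% in these data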
# NCOA3 inh: inhibits human SRC3 coactivator | HEK293 GAL4-SRC3 luciferase reporter, luminescence | Q9Y6Q9 | inhibition, % at 3.6 µM | 360,000 compounds, 0.17% hits;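 active means inhibition above a per-campaign cutoff, the mean of all compounds plus 3 SD, cut at about 60% in these data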;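 further: higher means less SRC3-driven luciferase light from the GAL4 reporter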
# Target sequence (Q9Y6Q9 whole entry, looked up, the tested form may be a part): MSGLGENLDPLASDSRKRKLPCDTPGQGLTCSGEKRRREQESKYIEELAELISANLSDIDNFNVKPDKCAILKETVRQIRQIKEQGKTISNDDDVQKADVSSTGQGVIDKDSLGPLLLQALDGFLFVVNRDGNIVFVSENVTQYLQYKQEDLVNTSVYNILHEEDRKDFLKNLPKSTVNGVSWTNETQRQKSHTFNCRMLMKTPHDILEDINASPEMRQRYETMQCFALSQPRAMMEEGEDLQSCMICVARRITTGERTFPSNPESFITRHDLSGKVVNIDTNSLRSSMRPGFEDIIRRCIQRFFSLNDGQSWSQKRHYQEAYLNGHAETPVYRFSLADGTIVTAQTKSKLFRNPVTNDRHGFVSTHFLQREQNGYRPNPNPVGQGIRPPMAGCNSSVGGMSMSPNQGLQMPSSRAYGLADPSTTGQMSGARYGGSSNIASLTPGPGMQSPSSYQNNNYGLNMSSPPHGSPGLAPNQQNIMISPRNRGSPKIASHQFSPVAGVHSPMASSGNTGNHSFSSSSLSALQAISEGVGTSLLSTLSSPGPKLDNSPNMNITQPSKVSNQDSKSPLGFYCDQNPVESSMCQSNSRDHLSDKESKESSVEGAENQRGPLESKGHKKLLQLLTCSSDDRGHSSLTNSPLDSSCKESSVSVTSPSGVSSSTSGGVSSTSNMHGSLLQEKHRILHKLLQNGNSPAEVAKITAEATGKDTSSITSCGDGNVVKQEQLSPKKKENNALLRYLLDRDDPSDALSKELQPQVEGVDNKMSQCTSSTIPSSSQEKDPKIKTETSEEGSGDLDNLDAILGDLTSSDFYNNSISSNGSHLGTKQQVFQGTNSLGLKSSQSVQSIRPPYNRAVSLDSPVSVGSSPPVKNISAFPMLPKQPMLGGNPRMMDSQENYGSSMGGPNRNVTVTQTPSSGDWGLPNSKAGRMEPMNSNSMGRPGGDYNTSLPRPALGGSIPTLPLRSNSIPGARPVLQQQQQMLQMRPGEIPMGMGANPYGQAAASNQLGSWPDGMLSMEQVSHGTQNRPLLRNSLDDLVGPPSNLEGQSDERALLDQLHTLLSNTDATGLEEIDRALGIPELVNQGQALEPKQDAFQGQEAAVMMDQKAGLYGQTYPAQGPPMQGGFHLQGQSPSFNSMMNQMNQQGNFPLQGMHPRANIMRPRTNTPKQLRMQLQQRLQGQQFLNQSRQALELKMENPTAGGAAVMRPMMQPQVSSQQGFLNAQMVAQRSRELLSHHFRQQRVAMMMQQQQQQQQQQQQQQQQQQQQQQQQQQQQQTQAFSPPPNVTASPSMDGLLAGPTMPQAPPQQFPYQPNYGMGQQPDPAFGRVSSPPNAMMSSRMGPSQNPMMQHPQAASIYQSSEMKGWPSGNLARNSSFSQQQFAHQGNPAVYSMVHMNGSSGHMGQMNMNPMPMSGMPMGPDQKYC
# NR5A2 inv ag: NR5A2 inverse agonism in reporter assay; HEK293T StAR-luciferase reporter, LRH-1 transfected, 24 h; AID 602396; inhibition, % at 3.6 µM; 360,000 compounds, 0.13% hits;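 active means inhibition above the mean inhibition of all tested compounds plus 3 SD, cut at about 73% in these data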
# NCOA2 inhibitor: human SRC2 (NCOA2) inhibition | Q15596 | HEK293 GAL4-SRC2 luciferase reporter, luminescence | inhibition, % at 9 µM | 370,000 compounds, 0.17% hits;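 active means inhibition above the mean inhibition of all tested compounds plus 3 SD, set per campaign, cut at about 52% in these data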
# GalR3 antagonist: antagonists of human GalR3 | O60755 | HEK293 GalR3-CNG cAMP membrane potential fluorescence; galR3 body fused to GalR1 C-terminus | AID 651719 | 360,000 compounds, 0.44% hits | inhibition, % at 3 µM;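 active means inhibition above the screen-wide average plus 3 SD, cut at about 13% in these data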;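 further: forskolin and galanin both at EC90 stimulate the cells; cAMP rise reported by CNG channel membrane potential dye signal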
# VP16 Luc counter: inhibits VP16 reporter, flagging COUP-TFII antagonist hits; shares compounds with COUP-TFII inh; HEK293 Gal4-VP16 luciferase reporter, luminescence; inhibition, % at 8.5 µM; 2,500 compounds, 25% hits; in the data active means inhibition above about 13%
# NR2F2 inh conf: confirmation of human COUP-TFII (NR2F2) inhibitors | shares compounds with COUP-TFII inh | HEK293 NGFI-A luciferase reporter, luminescence | inhibition, % at 8.5 µM | 2,500 compounds, 45% hits | AID 687008;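 active means mean inhibition over three repeats above a set limit taken from the earlier primary screen, cut at about 38% in these data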
# A number is an active result; . = inactive; / = not tested or not shown. Compounds with a hit are over-represented: about 1.1% of the library has one in this group of screens.
SMILES,COUP-TFII inh,NCOA1 inh,NCOA3 inh,NR5A2 inv ag,NCOA2 inhibitor,GalR3 antagonist,VP16 Luc counter,NR2F2 inh conf
CNC(=O)c1nnsc1S(=O)(=O)c1ccc(Cl)cc1,.,.,.,.,.,.,/,/
COc1cc(SC)ccc1C(=O)N1CCN(Cc2ccc3c(c2)OCO3)CC1,48,.,.,.,.,.,.,.
c1ccc2c(c1)[nH]c1c(N3CCC4(CC3)OCCO4)ncnc12,/,.,.,.,/,/,/,/
COc1ccc(Cn2c(O)c(C=Nc3ccccc3C(=O)O)c3ccccc3c2=O)cc1,.,.,.,.,.,.,/,/
c1ccc(-c2nc(N3CCCCCC3)c3ccccc3n2)nc1,38,.,.,94,.,.,.,.
Cc1ccc(C(=O)c2ccc(O)cc2)cc1C,.,.,.,.,.,.,/,/
O=C(C(=O)N1CCC(CNC(=O)C2COc3ccccc3O2)CC1)c1cccs1 (stereo unspecified),.,/,/,/,.,.,/,/
CC1CC(C)C(=O)C(C(CC2CC(=O)NC(=O)C2)OC(=O)CC(=O)c2ccccc2)C1 (stereo unspecified),71.2,80.0,85.2,97.6,54.1,.,.,49.9
COc1ccc2cc3c(N)nn(C(=O)c4ccccc4Cl)c3nc2c1,45,74,.,.,.,.,23,.
CN(C)/C=C/c1c([N+](=O)[O-])c2ccc(O)cc2n1-c1ccccc1,40,.,.,.,.,.,.,.
COC(=O)C1CN(Cc2ccc(OC)cc2)CCS(=O)(=O)N1Cc1cn(CCOC(C)=O)nn1 (stereo unspecified),.,/,/,/,.,/,/,/
S=C(NCC1(c2ccccc2)CCCC1)Nc1ccccc1,42,.,.,.,.,.,.,.
COc1ccc2c(C)c(Cl)c(=O)oc2c1,.,.,.,.,.,.,/,/
Cc1ccc(C(=O)Nc2ncc([N+](=O)[O-])s2)cc1,63.5,.,.,.,61.9,.,.,.
CCOc1ccc(N=C(NN)c2ccc3ccccc3n2)cc1,40,.,.,.,.,.,.,.
COc1cc2c(cc1OC)/C(=C/C(=O)c1cccc([N+](=O)[O-])c1)NCC2,.,.,.,.,.,.,/,/
FC(F)(F)c1cnc(NNC(=S)Nc2ccc(Cl)cc2)c(Cl)c1,.,.,.,.,.,.,/,/
O=C(CSc1nc2ccccc2s1)N/N=C/c1ccccc1C(=O)O,42.7,.,.,.,.,.,.,.
CN(C)C(=O)c1ccc(NC(=O)c2cccc(S(=O)(=O)N3CCCCCC3)c2)cc1,.,.,.,.,.,.,/,/
Cc1cc(C(F)(F)F)c(C#N)c(SCC(=O)Nc2nc3ccccc3s2)n1,56,.,.,.,.,.,21,57
CCc1ccc(-c2nnn(CCC#N)n2)cc1,.,.,.,.,.,.,/,/
Cc1ccc(S(=O)(=O)N2CCOCC2)cc1C(=O)Nc1ccc(N2CCCCCC2)cc1,39.9,.,.,.,.,.,.,.
COC(=O)c1ccc(CN2CCc3ccc(NC(=O)c4ccncc4)cc3C2)cc1,48.1,.,.,.,.,.,.,.
O=C(Nc1ccccc1)C1=C[C@@H](C2CCCCC2)C[C@@H](OCCCCO)O1,40,.,.,.,.,.,.,.
O=C(N/N=C/c1sc(N2CCOCC2)nc1-c1ccccc1)c1cccc(S(=O)(=O)N2CCOCC2)c1,54,66,72,75,.,.,.,50
CCOc1ccc(/C=C2/SC(=S)N(CCC(=O)Nc3ccc(C(=O)O)cc3)C2=O)cc1,.,.,.,.,.,.,/,/
COc1ccc2c(c(-c3ccccc3)cn2C)c1-c1ccccc1,.,/,/,/,.,/,/,/
CC(C)(C)c1ccc(-c2nnc(SCC(=O)Nc3cccc4ccccc34)n2Cc2ccco2)cc1,37.8,/,/,/,.,/,.,.
COC(=O)C1CN(Cc2ccc(OC)cc2)CCS(=O)(=O)N1Cc1ccc(C(F)(F)F)cc1 (stereo unspecified),.,/,/,/,.,/,/,/

# Screens: PubChem, The Scripps Research Institute Molecular Screening Center
